The panel holds about 83,000 compounds, 20% with a hit somewhere; the sample as a whole holds those more often.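 96-well plates, one dose, 48 hours. Percent growth reported; active if below 10.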 A number with no mark means an inactive call. Active and inactive are the calls of the source.
What was measured:
Test in all cases: NCI-60 one-dose screen, 48 h (100 = growth as untreated, 0 = no growth, -100 = all killed)
Conditions in all cases: 10 µM unless noted
[1] = test system: HCT-15 colon
[2] = test system: HT29 colon
[3] = test system: SNB-75 CNS
[4] = test system: SNB-19 CNS
[5] = test system: U251 CNS
[6] = test system: PC-3 prostate
[7] = test system: SK-MEL-5 melanoma
[8] = test system: UACC-62 melanoma
[9] = test system: LOX IMVI melanoma
[10] = test system: SK-MEL-28 melanoma
[11] = test system: SK-MEL-2 melanoma
[12] = test system: EKVX NSCLC
[13] = test system: SN12C renal
[14] = test system: UO-31 renal
[15] = test system: TK-10 renal
[16] = test system: ACHN renal
[17] = test system: CAKI-1 renal
[18] = test system: A498 renal
[19] = test system: MOLT-4 leukemia
[20] = test system: CCRF-CEM leukemia

| SMILES | growth [1] | growth [2] | growth [3] [%] | growth [4] | growth [5] | growth [6] | growth [7] | growth [8] | growth [9] | growth [10] | growth [11] | growth [12] | growth [13] | growth [14] | growth [15] [%] | growth [16] | growth [17] | growth [18] | growth [19] | growth [20] |
| --- | --- | --- | --- | --- | --- | --- | --- | --- | --- | --- | --- | --- | --- | --- | --- | --- | --- | --- | --- | --- |
| COC[C@]12CCC(C)(C)C[C@H]1C1=CC[C@@H]3[C@@]4(C)CCCNC(C)(C)[C@@H]4CC[C@@]3(C)[C@]1(C)CC2 | -86.5% (active) | -28% (active) | 12 | -2.59% (active) | -58.1% (active) | 0.7% (active) | -98.1% (active) | -74% (active) | -94.6% (active) | -79.4% (active) | 35.2% | -83.4% (active) | 29.9% | -50.2% (active) | 64.7 | -10.6% (active) | -29.4% (active) | 37.1% | -35% (active) |  |
| CC(=O)Nc1cccc(Nc2nc(N[C@H](C)c3ccccc3)c3ccccc3n2)c1 | 41.5% | 41.1% | 30.6 | 74% | 74.4% | 45.5% | 38.8% | 65.5% | 45.6% | 74.6% | 73.6% | 52% | 53.9% | 40.5% | 68.1 | 77.9% | 35.8% | 22.8% | 16.8% |  |
| COc1ccc(C(=O)c2c(N)c(C#N)cn2-c2ccccc2OC)cc1 | 26% | 6.81% (active) | 29.3 | 29.8% | 34.2% | 36.2% | 6.34% (active) | 23.3% | 23.8% | 59.2% | 45.3% | 48.2% | 45.1% | 47.9% | 83.2 | 46.7% |  | 7.39% (active) | 30.5% | 19.9% |
| CCc1cccc(NC(=O)CNc2cc(S(=O)(=O)N(C)C)cc(C)c2C)c1 | 106% | 104% | 47 | 97.3% | 104% | 81.6% | 82.8% | 72.5% | 89.9% | 99.5% | 102% | 50.7% | 69.4% | 48.5% | 65 | 91.3% | 50.5% | 35.5% | 82.4% |  |
| COc1cc(-c2nn(C(C)(C)C)cc2-c2ccnc(NCCCNS(=O)(=O)c3ccc(C)cc3)n2)ccc1Cl | 80.5% | 78.3% | 54.7 | 100% | 92.3% | 58.1% | 83.1% | 68.3% | 72.7% | 101% | 87.4% | 46.1% | 60.8% | 44% | 65.2 | 89.6% | 27.4% | 30.9% | 44.8% |  |
| CCOc1ccccc1NC1=C(Cl)C(=O)c2nc(C)ccc2C1=O | -76.6% (active) | 20% | 101 | 46.5% | 37.9% | 4.34% (active) | -97.8% (active) | -29.1% (active) | -82.2% (active) | 14.6% | -15.7% (active) | -2.24% (active) | -51% (active) | -93% (active) | 124 | -99.1% (active) |  | 78.8% | -24.9% (active) | -6.33% (active) |
| C=C(C)[C@@H]1CC[C@]2(C(=O)NCCCCCN(CCC#N)CCC#N)CC[C@]3(C)[C@H](CC[C@@H]4[C@@]5(C)CCC(=O)C(C)(C)[C@@H]5CC[C@]43C)[C@@H]12 | 105% | 108% | 62.1 | 107% | 115% | 92.3% | 99.5% | 84% | 87.8% | 108% | 106% | 75.2% | 89.3% | 71.6% | 74.7 | 98.7% | 61.1% | 48.9% | 92% |  |
| C=CCn1c(SCC(=O)Nc2ccc(C(=O)/C=C/c3cc(OC)c(OC)c(OC)c3)cc2)nnc1-c1c[nH]c2ccccc12 | -20.3% (active) | -57.2% (active) | 91.2 | 21.7% | 8.96% (active) | 40.6% | 25.2% | 36.7% | -65.1% (active) | 41.7% | 101% | 73.7% | 34.1% | 43.5% | 144 | 52.2% |  | 44% | 2.78% (active) | 5.4% (active) |

— PubChem BioAssay (NCI)
